The assay can be described thus: chemical genetic growth profiling, strain panel (AID 1159580).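 Note: tested at 20 µM; growth read once vehicle control cultures reached saturation at 30 °C; 1 = growth at the plate median or of vehicle wells; lower values mean less growth of the strain.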 The note with it: growth OD.
[1] abbreviates: S. cerevisiae deletion strains, locus YAL040C, strain CLN3, stronger effect = lower value.
The mark [2] stands for this setting: S. cerevisiae deletion strains, locus YCL061C, strain MRC1 (second series), stronger effect = lower value.
Setting [3] is: S. cerevisiae deletion strains, locus YER002W, strain NOP16, stronger effect = lower value.
Setting [4] is: S. cerevisiae deletion strains, locus YNL128W, strain TEP1, stronger effect = lower value.
Where [5] appears, read: S. cerevisiae deletion strains, locus YNL153C, strain GIM3, stronger effect = lower value.
Setting [6] is: S. cerevisiae deletion strains, locus YNL175C, strain NOP13, stronger effect = lower value.
The mark [7] stands for this setting: S. cerevisiae deletion strains, locus YNL197C, strain WHI3, stronger effect = lower value.
Setting [8] is: S. cerevisiae deletion strains, locus YNL224C, strain SQS1, stronger effect = lower value.
The mark [9] stands for this setting: S. cerevisiae deletion strains, locus YOR083W, strain WHI5 (second series), stronger effect = lower value.
The mark [10] stands for this setting: S. cerevisiae deletion strains, locus YAL013W, strain DEP1, stronger effect = lower value.
[11] abbreviates: S. cerevisiae deletion strains, locus YDR150W, strain NUM1, stronger effect = lower value.
[12] abbreviates: S. cerevisiae deletion strains, locus YDR363W, strain ESC2, stronger effect = lower value.
Setting [13] is: S. cerevisiae deletion strains, locus YGR078C, strain PAC10, stronger effect = lower value.
The mark [14] stands for this setting: S. cerevisiae deletion strains, locus YMR307W, strain GAS1, stronger effect = lower value.
[15] abbreviates: S. cerevisiae deletion strains, locus YNL322C, strain KRE1, stronger effect = lower value.
The mark [16] stands for this setting: S. cerevisiae deletion strains, locus YJR075W, strain HOC1, stronger effect = lower value.
Where [17] appears, read: S. cerevisiae deletion strains, locus YMR263W, strain SAP30, stronger effect = lower value.
[18] abbreviates: S. cerevisiae deletion strains, locus YPL241C, strain CIN2, stronger effect = lower value.
[19] abbreviates: S. cerevisiae deletion strains, locus YBR229C, strain ROT2, stronger effect = lower value.
Setting [20] is: S. cerevisiae deletion strains, locus YCL061C, strain MRC1, stronger effect = lower value.
The mark [21] stands for this setting: S. cerevisiae deletion strains, locus YDL101C, strain DUN1, stronger effect = lower value.
The mark [22] stands for this setting: S. cerevisiae deletion strains, locus YEL061C, strain CIN8, stronger effect = lower value.
Where [23] appears, read: S. cerevisiae deletion strains, locus YHR030C, strain SLT2, stronger effect = lower value.
Where [24] appears, read: S. cerevisiae deletion strains, locus YHR087W, strain rtc3, stronger effect = lower value.
[25] abbreviates: S. cerevisiae deletion strains, locus YJR043C, strain POL32, stronger effect = lower value.
Where [26] appears, read: S. cerevisiae deletion strains, locus YLR039C, strain RIC1, stronger effect = lower value.
The mark [27] stands for this setting: S. cerevisiae deletion strains, locus YLR058C, strain SHM2 (second series), stronger effect = lower value.
The mark [28] stands for this setting: S. cerevisiae deletion strains, locus YLR085C, strain ARP6, stronger effect = lower value.
[29] abbreviates: S. cerevisiae deletion strains, locus YLR262C, strain YPT6, stronger effect = lower value.
Setting [30] is: S. cerevisiae deletion strains, locus YML094W, strain GIM5, stronger effect = lower value.
Setting [31] is: S. cerevisiae deletion strains, locus YMR219W, strain ESC1, stronger effect = lower value.
The mark [32] stands for this setting: S. cerevisiae deletion strains, locus YNL298W, strain CLA4 (second series), stronger effect = lower value.
[33] abbreviates: S. cerevisiae deletion strains, locus YNR030W, strain Alg12, stronger effect = lower value.
[34] abbreviates: S. cerevisiae deletion strains, locus YPL055C, strain LGE1, stronger effect = lower value.
[35] abbreviates: S. cerevisiae deletion strains, locus YPR135W, strain CTF4, stronger effect = lower value.

The whole screen tested about 5,500 compounds, of which about 2,000 (36%) were called active. Roughly 18% stayed inconclusive and do not appear here. The list shows a part of the results. Values without a mark were called inactive. Cut-off read from the data, not from the text of the source: active = normalized growth mostly below about 0.91 (no sharp cut-off); inconclusive = no clear call, values can overlap the other calls; inactive = mostly above about 0.92.

On to `CN1CCc2cc(NC(=O)Nc3cccnc3)ccc21`, for which the normalized growth was 0.994 under setting [1]; 0.996 under setting [2]; 0.996 under setting [3]; 0.988 (S. cerevisiae deletion strains, locus YGR229C, strain SMI1, stronger effect = lower value); 0.994 under setting [4]; 1.01 under setting [5]. Moreover, the normalized growth by setting is: under setting [6], 1.01; under setting [7], 0.992; under setting [8], 1.03; under setting [9], 0.977.

For the compound `Cn1ccc2cc3c(cc21)CCN3C(=O)Nc1cccnc1`, the normalized growth is, setting by setting: under setting [10], 0.995; under setting [1], 1; under setting [2], 1.01; under setting [11], 0.992; under setting [12], 0.999; under setting [3], 0.999. For the same compound, the normalized growth under setting [13] is 0.998; the normalized growth under setting [14] was 1.01; the normalized growth under setting [5] was 0.976; the normalized growth under setting [6] is 0.981; the normalized growth under setting [7] was 1; the normalized growth under setting [8] was 0.989. In addition, the normalized growth is 1.01 under setting [15] and 0.969 under setting [9].

On to `COc1cc2c(cc1C(F)(F)F)N(C(=O)Nc1cc(F)cc(-c3cccnc3)c1)CC2`, for which the normalized growth is 1.01 under setting [10]; 1.08 under setting [1]; 1 under setting [2]; 1.02 under setting [11]; 1 under setting [12]; 1.05 under setting [3]. Moreover, the normalized growth by setting is: under setting [16], 1.11 [resistant] (active); under setting [17], 1.01; under setting [4], 1.05; under setting [6], 1.01; under setting [7], 1.01; under setting [8], 1.02. In addition, the normalized growth is, setting by setting: under setting [15], 1.01; under setting [9], 0.9; under setting [18], 1.01.

With `c1ccc(C2CC2)c(OCC2=NCCN2)c1`, the normalized growth is, setting by setting: under setting [1], 1.05; under setting [2], 1.01; under setting [11], 1; under setting [12], 1.02; under setting [3], 0.98; under setting [13], 1.01. The normalized growth was 1.01 under setting [17]; 0.994 under setting [6]; 0.984 under setting [7]; 0.994 under setting [8]; 0.999 under setting [15]; 1.02 under setting [9]. Moreover, under setting [18], the normalized growth was 1.01.

For `O=C1CNC(=S)N1CCc1ccccn1`, the normalized growth runs as follows: under setting [10], 0.992; under setting [19], 0.987; under setting [20], 0.99; under setting [21], 0.978; under setting [11], 0.994; under setting [22], 0.999. The normalized growth runs as follows: under setting [13], 0.987; under setting [23], 0.951; under setting [24], 0.992; under setting [25], 0.991; under setting [16], 1.01; under setting [26], 0.973. Moreover, the normalized growth was 0.979 under setting [27]; 1.02 under setting [28]; 0.962 under setting [29]; 0.945 under setting [30]; 0.993 under setting [31]; 1 under setting [17]. The normalized growth is 1.08 under setting [14]; 1.01 under setting [5]; 0.966 under setting [32]; 0.983 under setting [15]; 0.98 under setting [33]; 0.997 (S. cerevisiae deletion strains, locus YOL006C, strain TOP1, stronger effect = lower value). Further, the normalized growth by setting is: under setting [34], 0.998; under setting [18], 1.03; under setting [35], 0.914; (S. cerevisiae strains, strain wild type, stronger effect = lower value) 0.969.

Regarding `O=C1c2cccc3c(SCCO)ccc(c23)C(=O)N1CCc1ccccn1`, the normalized growth reads like this: under setting [10], 0.999; under setting [19], 0.997; under setting [20], 1; under setting [21], 1.09; (S. cerevisiae deletion strains, locus YDL134C, strain PPH21, stronger effect = lower value) 1.01; under setting [11], 1.02. Further, the normalized growth under setting [22] is 1; the normalized growth under setting [13] was 1.01; the normalized growth under setting [23] was 0.903; the normalized growth under setting [24] was 1; the normalized growth (S. cerevisiae deletion strains, locus YJL187C, strain SWE1, stronger effect = lower value) is 0.845 (active); the normalized growth under setting [25] is 0.994. In addition, the normalized growth under setting [16] was 0.984; the normalized growth under setting [26] is 1; the normalized growth under setting [27] was 0.991; the normalized growth under setting [28] was 0.948; the normalized growth under setting [29] was 1; the normalized growth under setting [30] is 1.01. In addition, the normalized growth is 0.995 under setting [31]; 1.01 under setting [17]; 1 under setting [4]; 0.995 under setting [5]; 0.993 under setting [32]; 0.996 under setting [15]. The normalized growth was 0.989 under setting [33], 1.03 under setting [34], 0.989 under setting [18] and 0.907 under setting [35].
